In PubChem BioAssay (NCATS):
Inconclusive results are not listed. Active and inactive are the calls of the source. Unless noted, calls follow the shape of the dose curve; as a rule, active = well fitted curve in the direction sought with a large enough effect; inconclusive = small, poorly fitted or top-dose-only effect, or another doubt; inactive = no such curve, though single readings can be large; an effect the other way counts as inactive or inconclusive.

Key:
[1] = qHTS Assay for Lipid Storage Modulators (AID 1519; calls by dose curve; also: potency is read from the fitted curve at half-maximal effect; as to activity change, negative = inhibition: % is scaled to controls: 0 for no effect and ±100 for the full control effect); details: Drosophila S3 cells, BODIPY lipid droplet/cell ratio, laser cytometry, cells loaded with oleic acid
In short: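 Cells seeded at 5,000 per well were treated with compounds over a concentration series and loaded with oleic acid (400 uM, as added). Lipid droplet fluorescence (488 nm excitation, 500-530 nm channel) was read by laser-scanning cytometry and normalized to 20 uM Triacsin C.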

[2] = target: Ubiquitin carboxyl-terminal hydrolase 1 (Homo sapiens) (UniProt O94782); experiment: Inhibitors of USP1/UAF1: Pilot qHTS (AID 504865); details: purified USP1/UAF1, Ub-rhodamine cleavage fluorescence; series mostly up to 114 µM;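 also: rhodamine fluorescence freed from ubiquitin-rhodamine substrate followed over time; top concentration of the series differs between compounds; % is scaled to controls: 0 for no effect and ±100 for the full control effect; nearly all actives have a fitted effect of over 35% in size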
In short: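 Enzyme-free wells gave the negative control, while test wells held 1nM USP1/UAF1 preincubated with compound for 15 min at room temperature. Ub-Rho at 150nM final started the reaction, and fluorescence at 480/540 nm was recorded kinetically.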

[3] = target: Luciferin 4-monooxygenase (Photinus pyralis) (UniProt P08659); experiment: Biochemical firefly luciferase enzyme assay for NPC (AID 624030);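 also: purified P. pyralis luciferase at 10 nM with luciferin and ATP substrate; 0% = DMSO and -100% = full luciferase inhibition by PTC124 control; nearly all actives have a fitted effect of over 70% in size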; details: purified P. pyralis luciferase, luminescence, 5 min; series mostly up to 24.9 µM
In short: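 Counter-screen for direct inhibition of the luciferase enzyme by approved-drug library compounds, run at 10 nM enzyme in 50 mM Tris acetate (final). Luminescence was read within 5 min of enzyme-buffer addition and normalized to PTC124 versus DMSO (0%).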

[4] = qHTS profiling for inhibitors of Plasmodium falciparum proliferation (AID 504749); also: nearly all actives have a fitted effect of over 60% in size; also: potency is read from the fitted curve at half-maximal effect;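 as to activity, negative = inhibition: 0% = DMSO vehicle and full inhibition = artemisinin control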; details: P. falciparum in erythrocytes, SYBR Green DNA, 72 h
In short: (§1)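 Fluorescence of SYBR Green-bound parasite DNA, read at 485/535 nm, served as the growth measure. Infected erythrocytes were cultured with compound 72 h; artemisinin (0.29 uM) and DMSO wells defined the normalization range.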

C2A = experiment: as above; details: P. falciparum in erythrocytes, SYBR Green DNA, 72 h; series mostly up to 12.8 µM
In short: as §1

CP191 = experiment: as above; details: P. falciparum in erythrocytes, SYBR Green DNA, 72 h; series mostly up to 12.8 µM
In short: as §1

CP201 = experiment: as above; details: P. falciparum in erythrocytes, SYBR Green DNA, 72 h; series mostly up to 12.8 µM
In short: as §1

CP238 = experiment: as above; details: P. falciparum in erythrocytes, SYBR Green DNA, 72 h; series mostly up to 12.8 µM
In short: as §1

CP262 = experiment: as above; details: P. falciparum in erythrocytes, SYBR Green DNA, 72 h; series mostly up to 12.8 µM
In short: as §1

CP268 = experiment: as above; details: P. falciparum in erythrocytes, SYBR Green DNA, 72 h; series mostly up to 12.8 µM
In short: as §1

CP315 = experiment: as above; details: P. falciparum in erythrocytes, SYBR Green DNA, 72 h; series mostly up to 12.8 µM
In short: as §1

DFO2036 = experiment: as above; details: P. falciparum in erythrocytes, SYBR Green DNA, 72 h; series mostly up to 12.8 µM
In short: as §1

ECU = experiment: as above; details: P. falciparum in erythrocytes, SYBR Green DNA, 72 h; series mostly up to 12.8 µM
In short: as §1

FAB9 = experiment: as above; details: P. falciparum in erythrocytes, SYBR Green DNA, 72 h; series mostly up to 12.8 µM
In short: as §1

PC15 = experiment: as above; details: P. falciparum in erythrocytes, SYBR Green DNA, 72 h; series mostly up to 12.8 µM
In short: as §1

PC49 = experiment: as above; details: P. falciparum in erythrocytes, SYBR Green DNA, 72 h; series mostly up to 12.8 µM
In short: as §1

[5] = S16 Schwann cell PMP22 intronic element beta-lactamase assay (AID 624044; calls by dose curve;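 also: 0% = DMSO and -100% = potassium clavulanate positive control; nearly all actives have a fitted effect of over 15% in size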); details: S16 rat Schwann cells, PMP22 element beta-lactamase FRET, 24 h; series mostly up to 17.1 µM
In short: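 Beta-lactamase reporter under a PMP22 intronic regulatory element in stable S16 rat Schwann cells; 24 h compound exposure. 460 nm blue signal normalized between DMSO (0%) and potassium clavulanate, with 535 nm FRET tracking viability; curves classed by r2 and response.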

[6] = target: Cytochrome P450 3A4 (Homo sapiens) (UniProt P08684); experiment: qHTS Assay for Inhibitors and Substrates of Cytochrome P450 3A4 (AID 884); details: recombinant CYP3A4, Luciferin-PPXE luminescence; series mostly up to 57.1 µM; also: % is scaled to controls: 0 for no effect and ±100 for the full control effect; nearly all actives have a fitted effect of over 50% in size
In short: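 Luminescent readout of luciferin produced by CYP3A4 (20 nM) dealkylation of Luciferin-PPXE, 25 uM (its KM). NADPH-driven reaction ran 60 min at RT after 10 min compound preincubation; data scaled to 57 uM ketoconazole as 100% inhibition.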

[7] = Confirmation and Secondary Assay for Modulators of Hemoglobin Beta Chain Splicing at IVS2 654 locus (AID 910); details: HeLa EGFP-654 splicing reporter, GFP fluorescence, 48 h; series mostly up to 46.1 µM;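 also: per-well total GFP intensity by laser scanning cytometry after 2-day treatment; % of control where 0% means no effect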
In short: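 HeLa cells stably carrying EGFP interrupted by mutant beta-globin IVS2-654 intron (CMV-driven) were treated with compound for 2 days at 37C; corrected splicing was scored as total peak GFP intensity per well (488 nm excitation, 500-520 nm emission).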

[8] = Confirmation and Secondary Assay for Modulators of Hemoglobin Beta Chain Splicing at IVS2 705 locus (AID 930); details: HeLa EGFP-705 splicing reporter, GFP fluorescence, 48 h; series mostly up to 46.1 µM;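 also: HeLa cells stably expressing the EGFP-705 splicing reporter; GFP fluorescence per well restored by corrected splicing of the IVS2-705 intron in EGFP; % of control where 0% means no effect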
In short: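 HeLa IVS2-705 EGFP reporter cells, 500/well, compound 2 d at 37C; correct splicing yields fluorescent EGFP. Control: 500 nM antisense PNA. Read-out: total peak GFP intensity.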

[9] = measured here: cell count channel max response
[10] = measured here: lipid channel max response
[11] = at 12.8 µM (top of the series), parasite line A
[12] = at 12.8 µM (top of the series), parasite line B
[13] = at 28.7 µM (top of the series), parasite line A

Chain of Luciferin 4-monooxygenase (Photinus pyralis) (P08659 whole entry, looked up): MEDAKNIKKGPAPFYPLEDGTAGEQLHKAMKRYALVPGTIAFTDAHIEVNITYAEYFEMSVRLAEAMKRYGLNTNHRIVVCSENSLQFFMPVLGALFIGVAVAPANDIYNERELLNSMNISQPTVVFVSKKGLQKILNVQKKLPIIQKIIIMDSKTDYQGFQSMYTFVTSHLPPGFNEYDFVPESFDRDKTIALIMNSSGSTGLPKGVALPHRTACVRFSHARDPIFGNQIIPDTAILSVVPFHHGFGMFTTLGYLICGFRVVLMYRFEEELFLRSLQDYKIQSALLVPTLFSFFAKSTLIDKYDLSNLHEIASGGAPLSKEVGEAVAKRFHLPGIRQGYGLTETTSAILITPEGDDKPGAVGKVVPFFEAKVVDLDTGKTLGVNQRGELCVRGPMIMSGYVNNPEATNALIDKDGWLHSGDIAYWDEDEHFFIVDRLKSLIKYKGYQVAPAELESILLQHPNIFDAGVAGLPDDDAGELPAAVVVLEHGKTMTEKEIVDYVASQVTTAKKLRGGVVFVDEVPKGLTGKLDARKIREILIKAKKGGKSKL
Chain of Cytochrome P450 3A4 (Homo sapiens) (P08684 whole entry, looked up): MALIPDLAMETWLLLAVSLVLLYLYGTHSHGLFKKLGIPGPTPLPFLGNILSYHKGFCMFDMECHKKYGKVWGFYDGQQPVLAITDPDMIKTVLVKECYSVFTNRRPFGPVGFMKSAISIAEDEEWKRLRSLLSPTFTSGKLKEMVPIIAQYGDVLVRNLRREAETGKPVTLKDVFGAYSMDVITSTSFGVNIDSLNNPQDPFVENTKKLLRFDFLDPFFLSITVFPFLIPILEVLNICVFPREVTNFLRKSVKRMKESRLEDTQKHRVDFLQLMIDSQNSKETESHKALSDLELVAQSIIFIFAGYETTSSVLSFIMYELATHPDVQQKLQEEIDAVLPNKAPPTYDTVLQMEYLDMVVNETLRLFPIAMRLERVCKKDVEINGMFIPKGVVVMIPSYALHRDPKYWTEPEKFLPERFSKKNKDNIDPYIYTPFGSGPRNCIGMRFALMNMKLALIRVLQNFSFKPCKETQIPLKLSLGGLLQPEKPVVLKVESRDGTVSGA
Chain of Ubiquitin carboxyl-terminal hydrolase 1 (Homo sapiens) (O94782 whole entry, looked up): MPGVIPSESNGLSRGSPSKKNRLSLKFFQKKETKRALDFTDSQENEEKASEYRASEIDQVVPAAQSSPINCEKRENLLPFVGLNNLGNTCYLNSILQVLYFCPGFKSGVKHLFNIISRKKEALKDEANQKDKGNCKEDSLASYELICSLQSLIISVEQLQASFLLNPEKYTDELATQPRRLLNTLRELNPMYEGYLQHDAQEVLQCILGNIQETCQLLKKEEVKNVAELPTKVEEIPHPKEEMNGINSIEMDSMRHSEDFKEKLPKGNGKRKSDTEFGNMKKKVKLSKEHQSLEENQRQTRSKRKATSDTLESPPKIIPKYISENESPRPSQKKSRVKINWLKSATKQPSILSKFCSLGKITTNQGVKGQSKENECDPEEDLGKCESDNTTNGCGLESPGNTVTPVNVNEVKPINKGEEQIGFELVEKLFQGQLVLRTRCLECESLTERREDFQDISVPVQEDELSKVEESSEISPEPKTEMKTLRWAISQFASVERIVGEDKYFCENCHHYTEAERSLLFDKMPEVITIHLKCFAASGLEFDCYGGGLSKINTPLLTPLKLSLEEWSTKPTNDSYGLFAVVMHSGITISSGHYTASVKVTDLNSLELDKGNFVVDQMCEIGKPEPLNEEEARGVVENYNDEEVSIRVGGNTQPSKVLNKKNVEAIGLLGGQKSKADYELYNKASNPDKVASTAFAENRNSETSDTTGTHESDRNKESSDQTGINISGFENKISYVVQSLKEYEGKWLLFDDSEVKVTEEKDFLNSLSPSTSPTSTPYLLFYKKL

C[C@@](N)(C(=O)O)c1cccc(CC(=O)O)c1
1.61%: max response [1, 9]
3.55%: max response [1, 10]
inactive: activity change, negative = inhibition ([1]; at 57.5 µM (top of the series)) 1.75% | Potency [2]

O=C(OC[C@@H](O)CO)c1ccccc1Nc1ccnc2cc(Cl)ccc12
inactive: activity change, negative = inhibition ([1]; at 25.7 µM (top of the series)) -2.54% | Potency [3] | activity, negative = inhibition [4, 11] -14.6% | activity, negative = inhibition [4, 12] -22.4% | Potency (C2A) | Potency (CP191) | Potency (CP201) | Potency (CP238) | Potency (CP262) | Potency (CP268) | Potency (CP315) | Potency (DFO2036) | Potency (ECU) | Potency (FAB9) | Potency (PC15) | Potency (PC49)
3.2%: max response [1, 10]
9.55%: max response [1, 9]

C=Cc1c(C)c2cc3nc(cc4[nH]c(cc5nc(cc1[nH]2)C(C)=C5CCC(=O)O)c(CCC(=O)OC)c4C)[C@@]1(C)C3=CC=C(C(=O)OC)[C@H]1C(=O)OC (tested in a mixture with another compound)
2.29%: max response [1, 10]
inactive: activity change, negative = inhibition ([1]; at 25.7 µM (top of the series)) 1.23% | Potency [3] | Potency [5] | Potency (CP201) | Potency (CP262) | Potency (CP315)
3.74%: max response [1, 9]
active: Potency ([4]; parasite line A) 10 µM | Potency ([4]; parasite line B) 5.62 µM | Potency (C2A) 14.1 µM | Potency (CP191) 11.2 µM | Potency (CP238) 11.2 µM | Potency (DFO2036) 11.2 µM | Potency (ECU) 3.98 µM | Potency (PC15) 5.01 µM | Potency (PC49) 5.01 µM

CCN1CCC[C@@H](OC(=O)C(c2ccccc2)c2ccccc2)C1
-10.4%: max response [1, 10]
inactive: activity change, negative = inhibition ([1]; at 25.7 µM (top of the series)) -6.3% | Potency [3] | Potency [5] | activity, negative = inhibition [4, 11] 0.857% | activity, negative = inhibition [4, 12] -1.3% | Potency (C2A) | Potency (CP191) | Potency (CP201) | Potency (CP238) | Potency (CP262) | Potency (CP268) | Potency (CP315) | Potency (DFO2036) | Potency (ECU) | Potency (FAB9)
-3.56%: max response [1, 9]

COC(=O)C1=C(C)NC(C)=C(C(=O)OCCN(C)Cc2ccccc2)[C@H]1c1cccc([N+](=O)[O-])c1
-13.6%: max response [1, 10]
inactive: activity change, negative = inhibition ([1]; at 25.7 µM (top of the series)) 0.376%
-15.5%: max response [1, 9]

NCCC(=O)N[C@@H](Cc1cnc[nH]1)C(=O)O
-9.96%: max response [1, 10]
inactive: Potency [6] | activity change, negative = inhibition ([1]; at 57.5 µM (top of the series)) -2.81%
-6.32%: max response [1, 9]

CCC(C)(C)C(=O)O[C@@H]1C[C@H](C)C=C2C=C[C@H](C)[C@@H](CC[C@H]3C[C@@H](O)CC(=O)O3)[C@H]21
-20.7%: max response [1, 10]
inactive: activity change, negative = inhibition ([1]; at 25.7 µM (top of the series)) -9.23% | Potency [3] | Potency [5] | activity, negative = inhibition [4, 11] -15.1% | Potency (C2A) | Potency (CP191) | Potency (CP201) | Potency (CP238) | Potency (CP262) | Potency (CP268) | Potency (CP315) | Potency (DFO2036) | Potency (ECU) | Potency (FAB9) | Potency (PC15) | Potency (PC49)
-10.9%: max response [1, 9]

CCO[C@H]1O[C@@H]([C@H](COCc2ccccc2)OCc2ccccc2)[C@@H](OCc2ccccc2)[C@H]1O
-8.63%: max response [1, 9]
inactive: activity change, negative = inhibition ([1]; at 25.7 µM (top of the series)) -6.14% | Potency [3] | Potency [5] | activity, negative = inhibition [4, 12] -27.6% | Potency (C2A) | Potency (CP191) | Potency (CP201) | Potency (CP238) | Potency (CP262) | Potency (CP268) | Potency (CP315) | Potency (DFO2036) | Potency (ECU) | Potency (FAB9) | Potency (PC15) | Potency (PC49)
-12.6%: max response [1, 10]

COc1cc2ccc(=O)oc2c(O)c1O
13.9%: max response [1, 9]
inactive: Potency [6] | Potency [7] | Potency [8] | activity change, negative = inhibition ([1]; at 57.5 µM (top of the series)) -4.51%
11.4%: max response [1, 10]

COc1ccc2c(c1)N(C[C@@H](C)CN(C)C)c1ccccc1S2
inactive: activity change, negative = inhibition ([1]; at 25.7 µM (top of the series)) -4.01% | activity, negative = inhibition [4, 11] 2.81% | activity, negative = inhibition [4, 12] -1.87%

COc1cc(C2c3cc4c(cc3C(O[C@@H]3OC5COC(c6cccs6)OC5C(O)C3O)C3COC(=O)C23)OCO4)cc(OC)c1O (stereo partly drawn)
active: Potency [1] 5.01 µM

C[C@]12CCC(=O)C=C1CCC1C2C(=O)C[C@]2(C)C1CC[C@]2(O)C(=O)CO (stereo partly drawn)
inactive: Potency [6] | Potency [7] | Potency [8] | activity change, negative = inhibition ([1]; at 57.5 µM (top of the series)) -0.346% | Potency [2] | Potency [3] | Potency [5] | activity, negative = inhibition [4, 13] 3.27% | activity, negative = inhibition ([4]; at 28.7 µM (top of the series), parasite line B) -0.753% | Potency (C2A) | Potency (CP191) | Potency (CP201) | Potency (CP238) | Potency (CP262) | Potency (CP268) | Potency (CP315) | Potency (DFO2036) | Potency (ECU) | Potency (FAB9) | Potency (PC15) | Potency (PC49)
22.5%: max response [1, 9]
22%: max response [1, 10]

COC(=O)[C@H]1[C@@H]2C[C@@H]3c4[nH]c5ccccc5c4CCN3C[C@H]2CC[C@H]1O
12.3%: max response [1, 9]
17.8%: max response [1, 10]
inactive: activity change, negative = inhibition ([1]; at 57.5 µM (top of the series)) 4.52% | Potency [2]

O=c1c(-c2ccc(O[C@@H]3O[C@H](CO)[C@@H](O)[C@H](O)[C@H]3O)cc2)coc2cc(O)cc(O)c12
inactive: Potency [6] | activity change, negative = inhibition ([1]; at 57.5 µM (top of the series)) 7.95% | Potency [2]
-1.95%: max response [1, 9]
5.64%: max response [1, 10]

CC1(C)S[C@H]2C(NC(=O)[C@@H](N)c3ccc(O)cc3)C(=O)N2[C@@H]1C(=O)O (stereo partly drawn)
32.6%: max response [1, 10]
17.1%: max response [1, 9]
inactive: Potency [6] | Potency [7] | Potency [8] | activity change, negative = inhibition ([1]; at 57.5 µM (top of the series)) 9.47% | Potency [2] | Potency [3] | Potency [5] | activity, negative = inhibition [4, 13] -0.804% | Potency (C2A) | Potency (CP191) | Potency (CP201) | Potency (CP238) | Potency (CP262) | Potency (CP268) | Potency (CP315) | Potency (DFO2036) | Potency (ECU) | Potency (FAB9) | Potency (PC15) | Potency (PC49)
